The source of these data is PubChem BioAssay (EPA / NIEHS).

One may read the AC50 as the concentration at which the activity in the assay is half-maximal.

Where a structure was tested more than once in an assay, its records may differ in their call. Activity calls are given as the source filed them. How the source made its calls: active means hit-call score of the fitted dose curve at least 0.9, where 1 is the maximum; inactive means score below 0.9.

Read-out in the test: Glutathione S-transferase M3 (GSTM3), GSTM3 (gene 2947)
The experiment in a line: LTEA_HepaRG_GSTM3: Life Technologies and Expression Analysis (LTEA) Assay for Glutathione S-transferase M3 (GSTM3) using HepaRG (AID 2283501). The conditions noted are these: mRNA level, 48 h; actives raise or lower the signal. The method, then: LTEA_HepaRG is a cell based, multiplexed-readout assay that uses HepaRG, a human liver cell line, with measurements taken at 48 hours after chemical dosing on a 96-well plate.LTEA_HepaRG_GSTM3 is one of 102 assay component(s) measured in the LTEA HepaRG cell culture assay. It is a marker of Oxidative Stress.Data from the assay component LTEA_HepaRG_GSTM3 was analyzed into 1 endpoint. This assay endpoint, LTEA_HepaRG_GSTM3, was analyzed with bidirectional fitting relative to DMSO as the negative control and baseline of activity. Using a type of inducible reporter, measures of mRNA induction for gain or loss-of-signal activity can be used to understand regulation of transcription factor activity. To generalize the intended target to other relatable targets, this assay endpoint is annotated to the transferase intended target family, where the subfamily is alkyl and aryl transferase.
A total of 1060 chemcials from the ToxCast library were tested in eight-point concentration-response experiments. Cell culture and cytotoxicity assays were conducted at Thermo Fisher Scientific's Custom Services facility (Madison, WI). A single lot of human HepaRG cells (Thermo Fisher Scientific, Frederick, MD) was used for the cell culture experiments. 96-well format collagen type I coated plates of human HepaRG cells were prepared using established methods. Briefly, cryopreserved HepaRG cells were thawed, plated at a density of approximately 100,000 cells/well in HepaRG Thaw, Plate, and General Purpose media (HPRG770, Thermo Fisher Scientific), and incubated for 48 hours. 0.5% DMSO was selected as vehicle control to balance the requisite need of DMSO in HepaRG cultures to maintain differentiation (for example, baseline metabolism, proportions of hepatocytes vs. cholangiocytes), while enabling further hepatic receptor pathway activation (for example, PXR and CAR) in response to chemical exposure. 48 hours after plating, the culture medium was replaced with HepaRG Serum-Free Incudtion Media. Cells were exposed to each test chemical in duplicate and maintained in CO2 incubators for another 48 hours. Chemical plates were thawed to room temperature and 200x concentrations of treatment groups were prepared. 8-point conentration-reponse curves were made with the highest exposure at 100 uM, followed by half-log dilutions, all in 0.5% DMSO. Each test plate contained variouse controls, induction positive controls (1mM phenobarbital), cytotoxicity positive controls ([…] aflatoxin B1), vehicle controls (0.5% DMSO), and total lysis controls (0.5% DMSO). Cell morphology images were taken using an Essen IncuCyte FLR automated microscope, with six 96-well plates imaged in about 24 minutes. Images were captured and exported and JPEG files. Spent culture media was transfered to black-well plates for the LDH assay, and remaining media was sorted at -80 C for later use. Cells were treated with RLT buffer and frozen until shipped for gene expression analysis. Total RNA was isolated from the cell suspension in 75 uL of Buffer RLT (Qiagen, Germantown, MD 20874) by Quintiles/Expression Analysis (Durham, NC) using a custom isolation procedure. Total RNA from each plate well was transferred to a preamplification plate. Fluidigm's 96.96 Dynamic ArrayTM (Fluidigm, Amsterdam, the Netherlands) technology was used for gene expression analyses by quantitative reverse transcription polymerase chain reaction (qRT-PCR, performed by Quintiles/Expression Analysis, Durham, NC)89. Standard TaqManTM Assays (Applied Biosystems/ThermoFisher Scientific, Foster City, CA) were used to assess the expression of 93 genes selected based on their selectivity and sensitivity to important hepatic receptors known to be modulated by environmental chemicals; importance in human hepatocyte functionality; and hepatotoxicity. […]
Regarding `CCC(C)Nc1c([N+](=O)[O-])cc(C(C)(C)C)cc1[N+](=O)[O-]` (stereo not given), the call was inactive. `C[C@H]1[C@H](c2ccc(Cl)cc2)SC(=O)N1C(=O)NC1CCCCC1`: the molecule was classed as inactive.

For the molecule `CN1CSC(=S)N(C)C1`, the outcome was inactive. In the case of `COc1nn(CSP(=S)(OC)OC)c(=O)s1`, the call was inactive. `O=C(O)CCCOc1ccc(Cl)cc1Cl`: the outcome was inactive. On to `CC(C)(C)C(O)/C(=C\c1ccc(Cl)cc1Cl)n1cncn1` (stereo not given), for which the result was inactive. With `CNC(=O)CSP(=S)(OC)OC`, the result was inactive. As to `COP(=S)(OC)Oc1ccc(SC)c(C)c1`, the outcome was inactive. On to `ClC1C(Cl)C(Cl)C(Cl)C(Cl)C1Cl` (stereo not given), for which the outcome was inactive. Still for that read-out and setting: then `COP(=S)(OC)Oc1ccc([N+](=O)[O-])cc1`, with “inactive”; and `O=C(Nc1ccccc1)Nc1cnns1`, with “inactive”; and `O=C(O)COc1ccc(Cl)cc1Cl`, with “inactive”. For `Oc1cc(Cl)ccc1Oc1ccc(Cl)cc1Cl`, the outcome was inactive.

With `O=C(O)C(F)(F)C(F)(F)C(F)(F)C(F)(F)C(F)(F)C(F)(F)C(F)(F)F`, the outcome was inactive. In the case of `O=C1c2ccccc2C(=O)N1SC(Cl)(Cl)Cl`, the molecule was called inactive. Consider `CC1(C)C(C=C(Cl)Cl)C1C(=O)OC(C#N)c1ccc(F)c(Oc2ccccc2)c1` (stereo not given), for which the molecule was classed as inactive.

On to `Oc1ccc(Cl)cc1Cc1ccccc1`, for which the AC50 is 91.9 µM (active) and the result was inactive. As for `CCOC1Oc2ccc(OS(C)(=O)=O)cc2C1(C)C` (stereo not given), the molecule was classed as inactive.

For `CCC(C)(NC(=O)c1cc(Cl)c(C)c(Cl)c1)C(=O)CCl` (stereo not given), the AC50 was 50.2 µM (active). With `CC(C)(C)C(O)C(Oc1ccc(Cl)cc1)n1cncn1` (stereo not given), the call was inactive. Consider `O=[N+]([O-])/N=C1\NCCN1Cc1ccc(Cl)nc1`, for which the call was inactive. Regarding `CCCN(CCC)c1c([N+](=O)[O-])cc(C(F)(F)F)cc1[N+](=O)[O-]`, the outcome was inactive. As for `CC1(c2ccc(Oc3ccccc3)cc2)OC(=O)N(Nc2ccccc2)C1=O` (stereo not given), the half-maximal activity concentration (AC50) was 50.2 µM (active). On to `N#CN`, for which the call was inactive. For the molecule `COP(=O)(OC)OC=C(Cl)Cl`, the call was inactive.

For the molecule `CNC(=O)Oc1cccc(N=CN(C)C)c1`, the molecule was called inactive. With `C#CCN1C(=O)COc2cc(F)c(N3C(=O)C4=C(CCCC4)C3=O)cc21`, the molecule was classed as inactive. As to `CC[C@H](C)[C@H]1O[C@]2(C=C[C@@H]1C)C[C@@H]1C[C@@H](C/C=C(\C)[C@@H](O[C@H]3C[C@H](OC)[C@@H](O[C@H]4C[C@H](OC)[C@@H](O)[C@H](C)O4)[C@H](C)O3)[C@@H](C)/C=C/C=C3\CO[C@@H]4[C@H](O)C(C)=C[C@@H](C(=O)O1)[C@]34O)O2` (tested in a mixture with another compound), the concentration at half-maximal activity (AC50) was 9.57 µM (active). Turning to `O=S(=O)(O)C(F)(F)C(F)(F)C(F)(F)C(F)(F)C(F)(F)C(F)(F)C(F)(F)C(F)(F)F`, the molecule was classed as inactive. `CC(C)N(C(=O)COc1nnc(C(F)(F)F)s1)c1ccc(F)cc1`: the molecule was called inactive. On the same count and under the same terms, the same measure for `CCC(C)(C)C(=O)OC1=C(c2ccc(Cl)cc2Cl)C(=O)OC12CCCCC2`: “inactive”; for `Cc1[nH]c(=O)n(C(C)(C)C)c(=O)c1Cl`: “inactive”; for `CCc1ccc(C(=O)NN(C(=O)c2cc(C)cc(C)c2)C(C)(C)C)cc1`: “inactive”.

On to `CCCN(CCOc1c(Cl)cc(Cl)cc1Cl)C(=O)n1ccnc1`, for which the half-maximal activity concentration (AC50) is 78 µM (active).

As to `CCN(CC)C(=O)SCc1ccc(Cl)cc1`, the result was inactive. On to `OCCOc1ccccc1`, for which the result was inactive. As for `Clc1ccccc1-c1nnc(-c2ccccc2Cl)nn1`, the outcome was inactive.

Take `O=S1OCC2C(CO1)C1(Cl)C(Cl)=C(Cl)C2(Cl)C1(Cl)Cl` (stereo not given): the result was inactive. The same measure, in the same setting: then `CNC(=O)Oc1ccccc1OC(C)C`, with “inactive”.
